Data reported in the supplement of paper PMC4206467.

Tested on: Perkinsus marinus PRA240
Assay: ATP content (proliferation) relative to DMSO control; higher = more parasite growth (less inhibition)
Settings: 20 µM; 4 days
Experimental: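 Perkinsus marinus PRA240 trophozoites (2-5x10^6 cells/ml, 100 µl, 96-well) were exposed once to MMV Malaria Box compounds at 20 µM (0.1% DMSO) in triplicate. ATP content (ATPlite bioluminescence) was read at day 4 post-exposure and normalised to DMSO + cells control wells (100% activity). Compounds were identified by joining plate and well to the Malaria Box list.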

## Cc1c(C)n(Cc2ccc(F)cc2)c2ccc(C(=O)NCc3ccco3)cc12
  ATP content: 111%

## Cc1ccc(S(=O)(=O)c2c(COC(=O)c3cccc(C)c3)c(-c3ccccc3)nn2C)cc1
  ATP content: 162%

## Oc1ccc(Cl)cc1CNc1nc2ccccc2[nH]1
  ATP content: 49.7%

## Cc1cc(=O)oc2c1ccc1oc(C(=O)c3ccccc3)c(C)c12
  ATP content: 154%

## COc1ccc(-c2nonc2NC(=O)c2cccc(Cl)c2)cc1OC
  ATP content: 135%

## O=C(Nc1nc(-c2ccccn2)cs1)c1ccccc1Br
  ATP content: 8.72%

## COc1ccc2nc(N)nc(C)c2c1
  ATP content: 88%

## CC1CCCCN1CCCNC(=O)c1ccc2c(c1)sc1nc(-c3ccc(F)cc3)cn12 (configuration not stated)
  ATP content: 133%

## CN(C)CCNc1cc(-c2ccccc2)nc2ccccc12
  ATP content: 106%

## CCOc1ccc(-c2nc(NC(=O)c3cccc(S(C)(=O)=O)c3)sc2C)cc1
  ATP content: 79.8%

## Cc1cc(C)c2nc(N3CCC(C(=O)NCCCN4CCC(N5CCCCC5)CC4)CC3)sc2c1
  ATP content: 135%

## COc1cccc(NC(=O)Cn2c(C)c(C#N)c3ccccc32)c1
  ATP content: 110%

## CCOc1ccc(-n2cc(-c3ccccc3)c3c(SCc4cc(C)ccc4C)ncnc32)cc1
  ATP content: 171%

## COc1ccc(-c2nc(N3CCN(C(=O)C4CCCCC4)CC3)c3c4c(sc3n2)CCCC4)cc1
  ATP content: 69.7%

## CCOc1ccc(C=Cc2nc(=O)c3ccccc3o2)cc1
  ATP content: 14.6%

## COc1ccc(C(=O)Nc2ccc(Cl)cc2C(=O)Nc2ccncc2)cc1
  ATP content: 106%

## CN1CCN(c2c3c(c(C#N)c4nc5ccccc5n24)CCC3)CC1
  ATP content: 140%

## C=C(C)CCC(C)N1CCC(N2CCC(C(=O)NCCc3ccccc3)CC2)CC1 (configuration not stated)
  ATP content: 90%

## COc1cccc(Nc2nc(N)c3ccccc3n2)c1
  ATP content: 9.11%

## Cc1cc(Nc2ccc(OCc3ccccc3)cc2)nc2cc(O)ccc12
  ATP content: 4.92%

## O=C(Nc1ccc(F)c(Cl)c1)Nc1ccc(Cl)c(Cl)c1
  ATP content: 46.8%

## COc1ccc(-c2cn3c(C(=O)Nc4ccccc4Cl)c(-c4ccccc4)c4c3n2CCCC4)cc1
  ATP content: 99.7%

## COc1ccc(CN2CCCC(C(=O)c3ccc(C(F)(F)F)cc3)C2)c(O)c1 (configuration not stated)
  ATP content: 117%

## Cn1c(=O)c2cc(C(=O)NCCCN3CCCCCC3)sc2c2ccccc21
  ATP content: 86.3%

## OC(CNCC1CCCO1)Cn1c2ccc(Cl)cc2c2cc(Cl)ccc21 (configuration not stated)
  ATP content: 142%

## COc1cccc(C(=O)NC(c2ccc(C)cc2)c2cc(Cl)c3cccnc3c2O)c1 (configuration not stated)
  ATP content: 39.5%

## CN1c2ccccc2N(C)C1c1ccc2c(c1)OCO2
  ATP content: 87.3%

## CCN(CC)CCCNc1nc(-c2ccc(Cl)cc2)nc2ccccc12
  ATP content: 99.6%

## Oc1c2c(nc3ccccc13)CCCC2
  ATP content: 42.5%

## O=C(NCCCN1CCC(N2CCCCC2)CC1)C1=Cc2cc(Br)ccc2OC1
  ATP content: 224%

## CCOc1ccc(C2N(C)c3ccccc3N2C)cc1
  ATP content: 131%

## Nc1ccn(C2O[C@H](CO)[C@@H](O)[C@H]2O)c(=O)n1 (some centres not stated)
  ATP content: 132%

## COc1ccc(-c2cc3c(nn2)-c2ccccc2C3=O)cc1
  ATP content: 32.7%

## COc1ccc2sc(N(Cc3cccnc3)C(=O)c3ccc(C#N)cc3)nc2c1
  ATP content: 111%

## FC(F)(F)c1cccc(Nc2nc(-c3ccccc3)nc3ncccc23)c1
  ATP content: 108%

## Cc1ccc(CN2CCC(C(=O)Nc3ccc(-c4cc5ccccc5[nH]4)cc3)CC2)o1
  ATP content: 83.4%

## Cc1sc2ncnc(Sc3nc4ccccc4[nH]3)c2c1C
  ATP content: 131%
